According to publication PMC11062922 (Nature Chemical Biology, 2023):
Read-outs that look alike come from different tables or passages of the source.

Assays:
CDKL5 = details: read-out: apparent Kd, n = 1
CLK4 = details: read-out: apparent Kd, n = 1
[1] = compound concentrations:100 nM and 1000 nM (sheet 'Lestaurtinib' of Supplementary Table 1),run:Lestaurtinib_02577_R1,Plate:MR016
[2] = compound concentrations:100 nM and 1000 nM (sheet 'Lestaurtinib' of Supplementary Table 1),run:Lestaurtinib_02577_R2,Plate:MR016
[3] = compound concentrations:100 nM and 1000 nM (sheet 'Lestaurtinib' of Supplementary Table 1),run:Lestaurtinib_02584_R1,Plate:MR017
[4] = compound concentrations:100 nM and 1000 nM (sheet 'Lestaurtinib' of Supplementary Table 1),run:Lestaurtinib_02584_R2,Plate:MR017
[5] = compound concentrations:100 nM and 1000 nM (sheet 'Lestaurtinib' of Supplementary Table 1),run:Lestaurtinib_02584_R3,Plate:MR017
[6] = compound concentrations:100 nM and 1000 nM (sheet 'Lestaurtinib' of Supplementary Table 1),run:Lestaurtinib_02606_R1,Plate:MR019
[7] = compound concentrations:100 nM and 1000 nM (sheet 'Lestaurtinib' of Supplementary Table 1),run:Lestaurtinib_02624_R2,Plate:MR020
[8] = compound concentrations:100 nM and 1000 nM (sheet 'Lestaurtinib' of Supplementary Table 1),run:Lestaurtinib_02766_R3,Plate:MR027

Lestaurtinib
potency estimated from few doses (CDKL5; [1]): 82.6 nM
potency estimated from few doses (CDKL5; [2]): 144 nM
potency estimated from few doses (CDKL5; [3]): 86.8 nM
potency estimated from few doses (CDKL5; [4]): 37.3 nM
potency estimated from few doses (CDKL5; [5]): 565 nM
potency estimated from few doses (CDKL5; compound concentrations:100 nM and 1000 nM (sheet 'Lestaurtinib' of Supplementary Table 1),run:Lestaurtinib_02601_R1,Plate:MR018): 966 nM
potency estimated from few doses (CDKL5; compound concentrations:100 nM and 1000 nM (sheet 'Lestaurtinib' of Supplementary Table 1),run:Lestaurtinib_02601_R2,Plate:MR018): 921 nM
potency estimated from few doses (CDKL5; compound concentrations:100 nM and 1000 nM (sheet 'Lestaurtinib' of Supplementary Table 1),run:Lestaurtinib_02601_R3,Plate:MR018): 143 nM
potency estimated from few doses (CDKL5; [6]): 58.1 nM
potency estimated from few doses (CDKL5; compound concentrations:100 nM and 1000 nM (sheet 'Lestaurtinib' of Supplementary Table 1),run:Lestaurtinib_02606_R2,Plate:MR019): 98.3 nM
potency estimated from few doses (CDKL5; compound concentrations:100 nM and 1000 nM (sheet 'Lestaurtinib' of Supplementary Table 1),run:Lestaurtinib_02624_R1,Plate:MR020): 75 nM
potency estimated from few doses (CDKL5; [7]): 137 nM
potency estimated from few doses (CDKL5; compound concentrations:100 nM and 1000 nM (sheet 'Lestaurtinib' of Supplementary Table 1),run:Lestaurtinib_02741_R2,Plate:MR023): 695 nM
potency estimated from few doses (CDKL5; compound concentrations:100 nM and 1000 nM (sheet 'Lestaurtinib' of Supplementary Table 1),run:Lestaurtinib_02748_R3,Plate:MR024): 149 nM
potency estimated from few doses (CDKL5; compound concentrations:100 nM and 1000 nM (sheet 'Lestaurtinib' of Supplementary Table 1),run:Lestaurtinib_02752_R1,Plate:MR025): 225 nM
potency estimated from few doses (CDKL5; compound concentrations:100 nM and 1000 nM (sheet 'Lestaurtinib' of Supplementary Table 1),run:Lestaurtinib_02752_R3,Plate:MR025): 226 nM
potency estimated from few doses (CDKL5; compound concentrations:100 nM and 1000 nM (sheet 'Lestaurtinib' of Supplementary Table 1),run:Lestaurtinib_02765_R2,Plate:MR026): 212 nM
potency estimated from few doses (CDKL5; [8]): 28.6 nM
potency estimated from few doses (CDKL5; compound concentrations:100 nM and 1000 nM (sheet 'Lestaurtinib' of Supplementary Table 1),run:Lestaurtinib_02795_R2,Plate:MR022): 1690 nM
potency estimated from few doses (CDKL5; compound concentrations:100 nM and 1000 nM (sheet 'Lestaurtinib' of Supplementary Table 1),run:Lestaurtinib_02795_R3,Plate:MR022): 55.9 nM
potency estimated from few doses (CDKL5; compound concentrations:100 nM and 1000 nM (sheet 'Lestaurtinib' of Supplementary Table 1),run:Lestaurtinib_02802_R2,Plate:MR029): 130 nM
potency estimated from few doses (CDKL5; compound concentrations:100 nM and 1000 nM (sheet 'Lestaurtinib' of Supplementary Table 1),run:Lestaurtinib_02896_R1,Plate:MR030): 336 nM
potency estimated from few doses (CDKL5; compound concentrations:100 nM and 1000 nM (sheet 'Lestaurtinib' of Supplementary Table 1),run:Lestaurtinib_02896_R2,Plate:MR030): 99.8 nM
potency estimated from few doses (CDKL5; compound concentrations:100 nM and 1000 nM (sheet 'Lestaurtinib' of Supplementary Table 1),run:Lestaurtinib_02896_R3,Plate:MR030): 1300 nM
potency estimated from few doses (CDKL5; compound concentrations:100 nM and 1000 nM (sheet 'Lestaurtinib' of Supplementary Table 1),run:Lestaurtinib_03172_R1,Plate:MR031): 298 nM
potency estimated from few doses (CDKL5; compound concentrations:100 nM and 1000 nM (sheet 'Lestaurtinib' of Supplementary Table 1),run:Lestaurtinib_03172_R3,Plate:MR031): 99.7 nM
potency estimated from few doses (CDKL5; compound concentrations:100 nM and 1000 nM (sheet 'Lestaurtinib' of Supplementary Table 1),run:Lestaurtinib_03260_R2,Plate:MR033): 460 nM
potency estimated from few doses (CDKL5; compound concentrations:100 nM and 1000 nM (sheet 'Lestaurtinib' of Supplementary Table 1),run:Lestaurtinib_03260_R3,Plate:MR033): 730 nM
potency estimated from few doses (CLK4; compound concentrations:100 nM and 1000 nM (sheet 'Lestaurtinib' of Supplementary Table 1),run:Lestaurtinib_02339_R1,Plate:MR001): 43.2 nM
potency estimated from few doses (CLK4; compound concentrations:100 nM and 1000 nM (sheet 'Lestaurtinib' of Supplementary Table 1),run:Lestaurtinib_02339_R2,Plate:MR001): 51.8 nM
potency estimated from few doses (CLK4; compound concentrations:100 nM and 1000 nM (sheet 'Lestaurtinib' of Supplementary Table 1),run:Lestaurtinib_02339_R3,Plate:MR001): 29.6 nM
potency estimated from few doses (CLK4; compound concentrations:100 nM and 1000 nM (sheet 'Lestaurtinib' of Supplementary Table 1),run:Lestaurtinib_02364_R2,Plate:MR002): 35.4 nM
potency estimated from few doses (CLK4; compound concentrations:100 nM and 1000 nM (sheet 'Lestaurtinib' of Supplementary Table 1),run:Lestaurtinib_02367_R2,Plate:MR003): 78.8 nM
potency estimated from few doses (CLK4; compound concentrations:100 nM and 1000 nM (sheet 'Lestaurtinib' of Supplementary Table 1),run:Lestaurtinib_02367_R3,Plate:MR003): 56.1 nM
potency estimated from few doses (CLK4; compound concentrations:100 nM and 1000 nM (sheet 'Lestaurtinib' of Supplementary Table 1),run:Lestaurtinib_02381_R1,Plate:MR004): 62.4 nM
potency estimated from few doses (CLK4; compound concentrations:100 nM and 1000 nM (sheet 'Lestaurtinib' of Supplementary Table 1),run:Lestaurtinib_02381_R2,Plate:MR004): 34.7 nM
potency estimated from few doses (CLK4; compound concentrations:100 nM and 1000 nM (sheet 'Lestaurtinib' of Supplementary Table 1),run:Lestaurtinib_02381_R3,Plate:MR004): 51.1 nM
potency estimated from few doses (CLK4; compound concentrations:100 nM and 1000 nM (sheet 'Lestaurtinib' of Supplementary Table 1),run:Lestaurtinib_02407_R2,Plate:MR005): 17 nM
potency estimated from few doses (CLK4; compound concentrations:100 nM and 1000 nM (sheet 'Lestaurtinib' of Supplementary Table 1),run:Lestaurtinib_02407_R3,Plate:MR005): 22.9 nM
potency estimated from few doses (CLK4; compound concentrations:100 nM and 1000 nM (sheet 'Lestaurtinib' of Supplementary Table 1),run:Lestaurtinib_02422_R1,Plate:MR006): 27.9 nM
potency estimated from few doses (CLK4; compound concentrations:100 nM and 1000 nM (sheet 'Lestaurtinib' of Supplementary Table 1),run:Lestaurtinib_02422_R3,Plate:MR006): 48 nM
potency estimated from few doses (CLK4; compound concentrations:100 nM and 1000 nM (sheet 'Lestaurtinib' of Supplementary Table 1),run:Lestaurtinib_02437_R1,Plate:MR007): 25 nM
potency estimated from few doses (CLK4; compound concentrations:100 nM and 1000 nM (sheet 'Lestaurtinib' of Supplementary Table 1),run:Lestaurtinib_02437_R2,Plate:MR007): 71.7 nM
potency estimated from few doses (CLK4; compound concentrations:100 nM and 1000 nM (sheet 'Lestaurtinib' of Supplementary Table 1),run:Lestaurtinib_02438_R1,Plate:MR008): 19.3 nM
potency estimated from few doses (CLK4; compound concentrations:100 nM and 1000 nM (sheet 'Lestaurtinib' of Supplementary Table 1),run:Lestaurtinib_02438_R3,Plate:MR008): 141 nM
potency estimated from few doses (CLK4; compound concentrations:100 nM and 1000 nM (sheet 'Lestaurtinib' of Supplementary Table 1),run:Lestaurtinib_02443_R1,Plate:MR009): 80.9 nM
potency estimated from few doses (CLK4; compound concentrations:100 nM and 1000 nM (sheet 'Lestaurtinib' of Supplementary Table 1),run:Lestaurtinib_02443_R2,Plate:MR009): 75.8 nM
potency estimated from few doses (CLK4; compound concentrations:100 nM and 1000 nM (sheet 'Lestaurtinib' of Supplementary Table 1),run:Lestaurtinib_02473_R1,Plate:MR010): 58 nM
potency estimated from few doses (CLK4; compound concentrations:100 nM and 1000 nM (sheet 'Lestaurtinib' of Supplementary Table 1),run:Lestaurtinib_02473_R2,Plate:MR010): 35.2 nM
potency estimated from few doses (CLK4; compound concentrations:100 nM and 1000 nM (sheet 'Lestaurtinib' of Supplementary Table 1),run:Lestaurtinib_02482_R2,Plate:MR011): 86.4 nM
potency estimated from few doses (CLK4; compound concentrations:100 nM and 1000 nM (sheet 'Lestaurtinib' of Supplementary Table 1),run:Lestaurtinib_02487_R2,Plate:MR012): 73.6 nM
potency estimated from few doses (CLK4; compound concentrations:100 nM and 1000 nM (sheet 'Lestaurtinib' of Supplementary Table 1),run:Lestaurtinib_02496_R2,Plate:MR013): 98.1 nM
potency estimated from few doses (CLK4; compound concentrations:100 nM and 1000 nM (sheet 'Lestaurtinib' of Supplementary Table 1),run:Lestaurtinib_02496_R3,Plate:MR013): 54.4 nM
potency estimated from few doses (CLK4; compound concentrations:100 nM and 1000 nM (sheet 'Lestaurtinib' of Supplementary Table 1),run:Lestaurtinib_02566_R1,Plate:MR014): 47.9 nM
potency estimated from few doses (CLK4; compound concentrations:100 nM and 1000 nM (sheet 'Lestaurtinib' of Supplementary Table 1),run:Lestaurtinib_02572_R1,Plate:MR015): 74.6 nM
potency estimated from few doses (CLK4; compound concentrations:100 nM and 1000 nM (sheet 'Lestaurtinib' of Supplementary Table 1),run:Lestaurtinib_02572_R2,Plate:MR015): 41.6 nM
potency estimated from few doses (CLK4; compound concentrations:100 nM and 1000 nM (sheet 'Lestaurtinib' of Supplementary Table 1),run:Lestaurtinib_02572_R3,Plate:MR015): 53.8 nM
potency estimated from few doses (CLK4; [1]): 877 nM
potency estimated from few doses (CLK4; [2]): 830 nM
potency estimated from few doses (CLK4; [3]): 65.8 nM
potency estimated from few doses (CLK4; [4]): 67.9 nM
potency estimated from few doses (CLK4; [5]): 44.4 nM
potency estimated from few doses (CLK4; [6]): 78.2 nM
potency estimated from few doses (CLK4; compound concentrations:100 nM and 1000 nM (sheet 'Lestaurtinib' of Supplementary Table 1),run:Lestaurtinib_02606_R3,Plate:MR019): 45.4 nM
potency estimated from few doses (CLK4; [7]): 79.1 nM
potency estimated from few doses (CLK4; compound concentrations:100 nM and 1000 nM (sheet 'Lestaurtinib' of Supplementary Table 1),run:Lestaurtinib_02624_R3,Plate:MR020): 55.4 nM
potency estimated from few doses (CLK4; compound concentrations:100 nM and 1000 nM (sheet 'Lestaurtinib' of Supplementary Table 1),run:Lestaurtinib_02724_R2,Plate:MR021): 62.7 nM
potency estimated from few doses (CLK4; compound concentrations:100 nM and 1000 nM (sheet 'Lestaurtinib' of Supplementary Table 1),run:Lestaurtinib_02724_R3,Plate:MR021): 76.1 nM
potency estimated from few doses (CLK4; compound concentrations:100 nM and 1000 nM (sheet 'Lestaurtinib' of Supplementary Table 1),run:Lestaurtinib_02741_R3,Plate:MR023): 62 nM
potency estimated from few doses (CLK4; compound concentrations:100 nM and 1000 nM (sheet 'Lestaurtinib' of Supplementary Table 1),run:Lestaurtinib_02748_R2,Plate:MR024): 132 nM
potency estimated from few doses (CLK4; [8]): 69.4 nM
potency estimated from few doses (CLK4; compound concentrations:100 nM and 1000 nM (sheet 'Lestaurtinib' of Supplementary Table 1),run:Lestaurtinib_02768_R2,Plate:MR028): 1150 nM
